# In the supplement of paper PMC6522484:
# ± gives the standard deviation of the averaged measurements.
# How the values were obtained:
# DLD1 [1] = assay: cell viability (CellTiter-Glo) relative to plate median (fraction of plate median); higher = more viable cells; conditions: 5 µM; treatment time 24 h; reporter: 7TFP
# In short: (§1)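 Luminescence, normalised well by well to the plate median, is tabulated as a mean of independent replicates. There were two replicates, run on colorectal cancer lines stably transduced with lentiviral TCF/Wnt firefly luciferase reporters and dosed with library compounds at a final 5 µM for 24 h. Readouts were firefly luciferase or CellTiterGlo on parallel plates.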
# HCT116 = assay: as above; conditions: 5 µM; treatment time 24 h; reporter: TCF4/Wnt
# In short: as §1
# SW480 [2] = assay: as above; conditions: 5 µM; treatment time 24 h; reporter: 7TFP
# In short: as §1
# DLD1 [3] = assay: TCF/Wnt firefly luciferase reporter signal relative to plate median (fraction of plate median); higher = higher Wnt reporter signal; conditions: 5 µM; treatment time 24 h; reporter: 7TFP
# In short: as §1
# SW480 [4] = assay: as above; conditions: 5 µM; treatment time 24 h; reporter: 7TFP
# In short: as §1
Structure (SMILES),cell viability (DLD1 [1]),cell viability (HCT116),cell viability (SW480 [2]),TCF/Wnt firefly luciferase reporter signal (DLD1 [3]),TCF/Wnt firefly luciferase reporter signal (SW480 [4])
Cn1nnnc1SCC1=C(C(=O)O)N2C(=O)[C@@H](NC(=O)[C@H](OC=O)c3ccccc3)[C@H]2SC1,1.02,0.932 ± 0.056,1.03 ± 0.044,0.9225 ± 0.00071,0.992 ± 0.04
C[C@H](N)CO,0.911 ± 0.034,0.902 ± 0.047,0.93 ± 0.035,0.908 ± 0.058,1.12 ± 0.092
COc1cc([C@@H]2c3cc4c(cc3[C@@H](O[C@@H]3O[C@@H]5CO[C@@H](c6cccs6)O[C@H]5[C@H](O)[C@H]3O)[C@H]3COC(=O)[C@H]23)OCO4)cc(OC)c1O,0.946 ± 0.047,0.747 ± 0.0014,0.952 ± 0.14,0.738 ± 0.032,0.868
COc1ccc(-c2coc3cc(OC)cc(OC)c3c2=O)cc1,1.03 ± 0.086,1.04,1.035 ± 0.0071,0.963 ± 0.11,1.04 ± 0.028
COC(=O)C(N)CS (stereo not given),0.972 ± 0.054,0.965 ± 0.092,1 ± 0.036,0.836 ± 0.039,0.91 ± 0.03
Cc1ccc(C(=O)Nc2ccc(S(=O)(=O)O)c3cc(S(=O)(=O)O)cc(S(=O)(=O)O)c23)cc1NC(=O)c1cccc(NC(=O)Nc2cccc(C(=O)Nc3cc(C(=O)Nc4ccc(S(=O)(=O)O)c5cc(S(=O)(=O)O)cc(S(=O)(=O)O)c45)ccc3C)c2)c1,1.02 ± 0.068,0.929 ± 0.13,1.04 ± 0.035,0.936 ± 0.018,0.954 ± 0.11
COc1c(-c2coc3cc4c(cc3c2=O)CC(OC(C)=O)C(C)(C)O4)ccc2c1C=CC(C)(C)O2 (stereo not given),0.961 ± 0.0085,0.887 ± 0.077,1.01 ± 0.045,1.01 ± 0.32,1.1 ± 0.16
CC(=O)O[C@@H]1CC[C@@]2(C)C(C[C@@H](OC(C)=O)[C@@]3(C)C4=CC(=O)O[C@@H](c5ccoc5)[C@]4(C)CCC23)C1(C)C (stereo partly drawn) [3alpha-ACETOXYDIHYDRODEOXYGEDUNIN],1 ± 0.021,1.04 ± 0.11,0.956 ± 0.026,1.25 ± 0.22,1.11 ± 0.028
CC(=O)OC1CCC2(C)C3=C(CC[C@H]2C1(C)C)[C@@]1(C)CC[C@@H]([C@@H](C)CCC=C(C)C)[C@]1(C)CC3 (stereo not given in full),1.04 ± 0.097,1 ± 0.064,0.961 ± 0.0014,1.06 ± 0.17,1.11 ± 0.014
C[C@]12CCC(=O)C=C1CC[C@@H]1[C@@H]2[C@@H](O)C[C@@]2(C)[C@H]1CC[C@]2(O)C(=O)CO,1.06 ± 0.071,1.05 ± 0.057,1.04 ± 0.028,0.951 ± 0.11,0.935 ± 0.04
CC(C)(C(=O)O)c1ccc(C(O)CCCN2CCC(C(O)(c3ccccc3)c3ccccc3)CC2)cc1 (stereo not given),1.05 ± 0.078,0.899 ± 0.049,1.055 ± 0.0071,1.05 ± 0.028,1.13
COC(=O)/C=C/c1ccc(O)c(O)c1 [Caffeic acid methylester],0.918 ± 0.079,0.987 ± 0.12,0.979 ± 0.072,1.02 ± 0.098,1.04 ± 0.087
N[C@@H](Cc1cc(I)c(Oc2ccc(O)c(I)c2)c(I)c1)C(=O)O,0.988 ± 0.015,0.926 ± 0.012,0.969 ± 0.036,1.01 ± 0.17,0.978 ± 0.0099
COc1ccc(/C=C/C(=O)c2ccc(O)cc2O)cc1OC,0.955 ± 0.046,1.04 ± 0.035,1.08 ± 0.042,1.03,0.986 ± 0.062
CC[C@@H](CO)NCCN[C@@H](CC)CO,0.963 ± 0.12,1.03 ± 0.021,1.02 ± 0.059,1.2 ± 0.05,1.19 ± 0.035
COc1ccc(-c2coc3cc(O)ccc3c2=O)cc1,1.01 ± 0.071,1.01 ± 0.15,0.9355 ± 0.00071,0.998 ± 0.046,0.972 ± 0.069
CC(=O)O[C@H]1CC[C@@]2(C)[C@H](CC[C@@H]3[C@@H]2CC[C@]2(C)[C@@H]4[C@H](C[C@@H]32)O[C@]2(CC[C@@H](C)CO2)[C@H]4C)C1,1.01 ± 0.028,0.979 ± 0.1,0.977 ± 0.0014,0.836 ± 0.043,0.941 ± 0.083
CC(C)[C@@H]1CC[C@@H](C)C[C@H]1OC(=O)c1ccccc1,1.01 ± 0.025,1.03 ± 0.057,1.06 ± 0.042,1.01 ± 0.19,0.996 ± 0.02
O=C(COc1ccc(Cl)cc1)N1CCN(Cc2ccc3c(c2)OCO3)CC1,0.9755 ± 0.0064,0.893 ± 0.03,1.035 ± 0.0071,0.865 ± 0.18,0.921 ± 0.018
CC1(C)O[C@@H]2[C@@H](CO[C@@]3(COS(N)(=O)=O)OC(C)(C)O[C@@H]23)O1,0.925 ± 0.042,1.04 ± 0.014,1.03 ± 0.052,1.12 ± 0.11,0.845 ± 0.12
CC(C)NCC(O)c1ccc(O)c(O)c1 (stereo not given),0.963 ± 0.11,1.04 ± 0.074,0.999 ± 0.016,1.02 ± 0.08,1.1 ± 0.042
COc1ccc(-c2coc3cc(O)cc(O)c3c2=O)cc1,1.01 ± 0.065,0.888 ± 0.016,1.01 ± 0.044,0.985 ± 0.16,1.05 ± 0.064
CCOC(=O)C(=O)C1(C(=O)OCC)Oc2cc(OC)cc(OC)c2C(=O)C1c1ccccc1 (stereo not given),0.978 ± 0.03,0.951 ± 0.23,1.01 ± 0.13,0.939 ± 0.083,1.02 ± 0.069
Cn1c([N+](=O)[O-])cnc1COC(N)=O,0.999 ± 0.072,1.07 ± 0.071,1.03 ± 0.014,1.05 ± 0.028,0.996 ± 0.12
CCCCCCCCCCCCCCCCOP(=O)([O-])OCC[N+](C)(C)C,1.04 ± 0.035,0.984 ± 0.0099,0.969 ± 0.035,1.07 ± 0.16,1.04 ± 0.05
CN[C@H]1CC[C@@H](c2ccc(Cl)c(Cl)c2)c2ccccc21,0.713 ± 0.26,0.386 ± 0.052,0.934 ± 0.22,0.796 ± 0.23,0.675 ± 0.15
Cn1nnnc1SCC1=C(C(=O)O)N2C(=O)[C@@H](NC(=O)[C@H](O)c3ccccc3)[C@H]2SC1,1.05 ± 0.064,0.949 ± 0.03,1.01 ± 0.037,0.878 ± 0.03,0.989 ± 0.072
CCN(CC)CCOc1ccc2c(c1)C(=O)c1cc(OCCN(CC)CC)ccc1-2,0.941 ± 0.083,0.925 ± 0.072,0.998 ± 0.045,1.05 ± 0.093,1.02 ± 0.06
CCN(CC)CCOc1ccc(C(=C(Cl)c2ccccc2)c2ccccc2)cc1,0.983 ± 0.019,0.971 ± 0.041,0.939 ± 0.073,0.914 ± 0.028,1.01 ± 0.27
